Eight molecules from PubChem BioAssay can be followed below.

Several values for one entry are separate records, joined by “and”; a condition that tells them apart may be missing. Equal entries are not always repeated. Activity calls are given as the source filed them. Unless noted, the rule behind the calls is not given here.

The nature of assay [1]: compounds altering circadian rhythm period length – cell-based, LOPAC library, luminescence reporter (AID 2774).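 Note: values are relative to mean of DMSO wells on each plate.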 The settings on record: circadian reporter cells, at 7 µM, actives lie on both sides.
Assay [2] can be described thus: compounds altering viability of human ES cells (AID 493140).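 Note: cells exposed to compounds for four days before counting.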 The settings on record: human embryonic stem cell survival screen; stronger effect = higher value.
The nature of assay [3]: P. berghei load reduction in hepatocytes – cell-based, HepG2, luciferase luminescence, HepG2 viability, primary screen (AID 624349; in the data active = parasite load remaining mostly below about 12%, no sharp cut-off; inactive = mostly above about 10%;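 note: 100% = mean of DMSO negative control wells on the same plate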). To be noted: P. berghei liver stage in HepG2, luciferase luminescence, concentration not given here; parasite load remaining: stronger effect = lower value; viability: measured here: HepG2 viability without parasites.
The subject of assay [4] is Hepatitis C virus NS3 helicase. The assay is described as follows: blockers of NS3h binding to ssDNA – biochemical, fluorescence polarization, LOPAC1280 library, primary screen (AID 687035; in the data active = inhibition above about 37%). The settings on record: Purified HCV NS3 helicase, Cy5-dT15 ssDNA binding fluorescence polarization; stronger effect = higher value; concentration not given here. On the technique in general: Polarisation of emitted light reports the rotation of a fluorescent probe.

Assay [5] in a line: compounds altering Cy5-DNA-NS3h complex signal – biochemical, LOPAC1280, artefact control for HCV NS3 helicase inhibitor project (AID 687037). The settings on record: Cy5-DNA-NS3h complex fluorescence interference counterscreen.
The nature of assay [6]: EMT-state selective cytotoxicity in co-culture – imaging, PC-3E GFP, TEM4-18 mCherry, primary screen (AID 1345086;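 active = compounds killing one labelled cell type while sparing the other, by normalised counts and ratio limits, not self-fluorescent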;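 for all read-outs here: cells exposed to compound for 72 h before imaging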;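 for red/green cell ratio (normalised): normalised mesenchymal count divided by normalised epithelial count so high means epithelial killing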). The settings on record: PC-3E GFP / TEM4-18 mCherry co-culture, imaging cell counts, at 1 µM; for red/green cell ratio (normalised): actives lie on both sides.
Assay [7] relates to Aerobactin synthetase IucA (Klebsiella pneumoniae, hypervirulent). Kind of assay: biochemical IucA inhibition screen of LOPAC library by absorbance (AID 1346212).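 Note: 100% = no compound wells and 0% = no enzyme wells.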 The settings on record: IucA enzyme assay, absorbance (OD) readout; stronger effect = lower value;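 tested at 8 µM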.
Assay [8] is described as follows: viability loss with induced miR-34 in A549 – imaging, A549 dox-inducible miR-34, nuclei and caspase counts, primary screen (AID 1347080;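 active = compounds whose cell count with miR-34 switched on is under 0.7 times the count with it off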). To be noted: A549 miR-34 inducible, Hoechst nuclei count, 48 h.
Assay [9] is described as follows: blockers of cellular phospholipid synthesis – cell-based, LOPAC library, screen 4, primary screen (AID 1347384). To be noted: animal cells, phospholipid biosynthesis inhibition screen; at 10 µM.
Assay [10] can be described thus: MELAS cybrid and Rieske KO viability enhancers – cell-based, MELAS cybrids, Rieske KO mouse fibroblasts, CellTiter-Glo, primary screen (AID 1508586;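 active = mean z-score across replicates of 1.96 or higher in either the MELAS or the Rieske mutant cell line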;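 note: z relative to plate mean and SD of compound and empty wells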). To be noted: low glucose. For orientation: ATP-based viability assays read luminescence as a measure of living cells.
Assay [11] is described as follows: galactose survival enhancers in mitochondrial complex I cybrids – cell-based, galactose medium, ATP luminescence, primary screen (AID 1645843;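 active = z-score of at least 1.8 in each of two replicates, scored against plate mean and spread of sample wells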;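 note: positive z means more ATP and so rescue of galactose-driven cybrid death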). The settings on record: complex I mutant cybrid cells, 72 h, stronger effect = higher value.
Assay [12] has as its system Aerobactin synthetase IucA (Klebsiella pneumoniae hvKP1). Kind of assay: IucA enzyme inhibition, primary screen, biochemical, Spectrum library (AID 1346200).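 Note: 100% = wells without compound and 0% = wells lacking enzyme.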 To be noted: malachite green pyrophosphate, A620, at 8 µM, stronger effect = lower value.
The target in assay [13] is Mitogen-activated protein kinase 7 (Homo sapiens) (UniProt Q13164). The assay is described as follows: Gal4-ERK5 driven luciferase induction – cell-based, HTS, primary screen (AID 1508626;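 active = luciferase signal above three times the same-plate solvent-only control wells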;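 note: luciferase driven by Gal4-ERK5 fusion binding five Gal4 sites before minimal TATA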). To be noted: HeLa Gal4-ERK5 transactivation, 18 h, at 5 µM, stronger effect = higher value.
Sequence of Mitogen-activated protein kinase 7 (Homo sapiens) (Q13164 whole entry, looked up, the tested form may be a part): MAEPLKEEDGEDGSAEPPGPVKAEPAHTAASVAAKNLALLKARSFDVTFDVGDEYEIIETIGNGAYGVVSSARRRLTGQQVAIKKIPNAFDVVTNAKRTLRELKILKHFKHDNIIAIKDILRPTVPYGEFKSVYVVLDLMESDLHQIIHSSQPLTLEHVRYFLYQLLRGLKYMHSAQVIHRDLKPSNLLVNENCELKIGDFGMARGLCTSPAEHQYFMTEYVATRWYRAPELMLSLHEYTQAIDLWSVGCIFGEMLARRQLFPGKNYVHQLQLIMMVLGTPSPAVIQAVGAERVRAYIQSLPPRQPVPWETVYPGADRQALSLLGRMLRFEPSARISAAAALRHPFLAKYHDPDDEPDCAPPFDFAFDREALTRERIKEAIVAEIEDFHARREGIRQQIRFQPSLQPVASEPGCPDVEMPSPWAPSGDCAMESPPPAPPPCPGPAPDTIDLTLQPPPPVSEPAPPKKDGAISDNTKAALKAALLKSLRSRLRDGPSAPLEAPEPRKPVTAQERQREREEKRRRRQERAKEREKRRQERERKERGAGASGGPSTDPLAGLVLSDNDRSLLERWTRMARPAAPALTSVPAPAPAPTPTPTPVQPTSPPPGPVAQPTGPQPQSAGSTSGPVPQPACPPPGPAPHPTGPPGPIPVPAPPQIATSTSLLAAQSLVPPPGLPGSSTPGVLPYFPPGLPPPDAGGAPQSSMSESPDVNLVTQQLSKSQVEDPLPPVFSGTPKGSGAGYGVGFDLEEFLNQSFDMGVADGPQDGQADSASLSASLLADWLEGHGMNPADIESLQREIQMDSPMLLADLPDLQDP
[14] abbreviates: measured here: epithelial PC-3E GFP cell survival.
Setting [15] is: measured here: mesenchymal TEM4-18 mCherry cell survival.
Where [16] appears, read: measured here: relative caspase fold change +Dox/-Dox.
Where [17] appears, read: measured here: total cells with miR-34 induction, stronger effect = lower value.
Where [18] appears, read: measured here: total cells without miR-34 induction.
Where [19] appears, read: MELAS cybrid survival, CellTiter-Glo 48 h, stronger effect = higher value.
[20] abbreviates: Rieske KO mouse fibroblast survival, CellTiter-Glo 72 h.

With `C[N+]1(C)CCOC(O)(c2ccc(-c3ccc(C4(O)C[N+](C)(C)CCO4)cc3)cc2)C1` (stereo unspecified), the period change in assay [1] is 0.02 h (inactive). The survival in assay [2] is 3.33 (inactive). In addition, in assay [3], the parasite load remaining was 172% (inactive) and 77.5% (inactive). In assay [3], the viability – broadly, a read-out of living cells in per cent, often relative to untreated cells – is 105% and 75.6%. In addition, the inhibition – broadly, the relative decrease from the control value, in per cent – in assay [4] is 3% (inactive). Besides, the fluorescence ratio (interference) in assay [5] was 1 (inactive). For the same molecule, in assay [6], the red/green cell ratio (normalised) is 0.92 (inactive). Also, the values for the normalised cell number in assay [6] (setting [14]) and in assay [6] (setting [15]) were 1.15 and 1.05, respectively. Moreover, the remaining activity (as a rule, the signal under treatment as a percentage of the control signal) in assay [7] is 108% (inactive). The fold change is 1.02 (inactive) and 0.872 (inactive) in assay [8] (stronger effect = lower value); 0.804 and 1.21 in assay [8] (setting [16]). In addition, the cell count is 10300 and 8560 in assay [8] (setting [17]); 10200 and 9810 in [8] (setting [18]). For the same molecule, the molecule was called inactive in [9]. Besides, the z-score in [10] (setting [19]) is -0.344 (inactive); in assay [10] (setting [20]), -0.223; in [11] it was 0.135 (inactive).

Consider `O=C1C=CC(=O)c2ccccc21`, for which the red/green cell ratio (normalised) in [6] was 0.81 (inactive). The figures for the normalised cell number in assay [6] (setting [14]) and in [6] (setting [15]) were 1.25 and 1.02, respectively. Besides, the activity remaining in assay [12] is 105% (inactive). Moreover, the luciferase signal in assay [13] is 388 AU (active).

Regarding `C[C@]12CCC3[C@@H](CC[C@@]45O[C@@H]4C(O)=C(C#N)C[C@]35C)C1CC[C@@H]2O` (stereo partly specified), in assay [6], the red/green cell ratio (normalised) is 0.77 (inactive). The normalised cell number was found to be 1.16 in assay [6] (setting [14]) and 0.89 in assay [6] (setting [15]). The values for the fold change in assay [8] (stronger effect = lower value) and in assay [8] (setting [16]) were 1 (inactive) and 0.592, respectively. The cell count worked out at 8890 in assay [8] (setting [17]) and 8870 in [8] (setting [18]).

As to `O=C(O)Cc1cnc[nH]1`, in assay [1], the period change was 0.01 h (inactive). Moreover, the inhibition in assay [4] was -1% (inactive). The fluorescence ratio (interference) in [5] was 1 (inactive). The red/green cell ratio (normalised) in assay [6] (counts scaled to control wells, 1 = unselective) is 0.87 (inactive). The normalised cell number is 1.11 in assay [6] (setting [14]) and 0.97 in [6] (setting [15]). Moreover, in [7], the remaining activity is 121% (inactive). Further, the fold change in [8] (stronger effect = lower value) was 0.943 (inactive); in [8] (setting [16]), 1.63. The cell count turned out to be 10100 in [8] (setting [17]) and 10700 in [8] (setting [18]). Also, the molecule was classed as inactive in assay [9]. Besides, in assay [11], the z-score is -0.12 (inactive).

For the molecule `COC(=O)C(c1ccccc1)C1CCCCN1` (stereo unspecified), the parasite load remaining in assay [3] is 51.8% (inactive). Besides, the viability in [3] was 106%. In [6], the red/green cell ratio (normalised) is 0.97 (inactive). The normalised cell number in assay [6] (setting [14]) is 1.07; in [6] (setting [15]), 1.04. Further, the fold change in assay [8] (stronger effect = lower value) is 0.909 (inactive); in assay [8] (setting [16]), 3.99. Further, the cell count worked out at 12600 in assay [8] (setting [17]) and 13900 in [8] (setting [18]). In addition, the luciferase signal in assay [13] was 44 AU (inactive).

As to `CC(C)(N)Cc1ccccc1`, in assay [3], the parasite load remaining was 7.56% (inactive). Also, the viability in assay [3] was 113%. Further, the red/green cell ratio (normalised) in assay [6] is 0.91 (inactive). Moreover, the normalised cell number in [6] (setting [14]) was 1.06; in assay [6] (setting [15]), 0.97. For the same molecule, the fold change in assay [8] (stronger effect = lower value) was 0.89 (inactive); in assay [8] (setting [16]) it was 4.46. In addition, the cell count stood at 11900 in [8] (setting [17]) and 13300 in [8] (setting [18]). Further, the z-score was -0.229 (inactive) in [10] (setting [19]) and -0.552 in [10] (setting [20]). Besides, in assay [13], the luciferase signal was 64 AU (inactive).

Take `CC[C@H]1C2CC3[C@@H]4N(C)c5ccccc5[C@]45C[C@@H](C2C5O)N3[C@@H]1O` (stereo partly specified): in assay [3], the parasite load remaining is 88.5% (inactive) and the viability turned out to be 73.8%. In addition, the red/green cell ratio (normalised) in assay [6] was 1.03 (inactive). The molecule also returned a normalised cell number in assay [6] (setting [14]) of 0.98. In addition, the normalised cell number in [6] (setting [15]) is 1.01. For the same molecule, the activity remaining in [12] is 112% (inactive).

Consider `C=CCc1ccc(OC)cc1`, for which the red/green cell ratio (normalised) in assay [6] is 1.02 (inactive). Moreover, the normalised cell number came to 0.96 in [6] (setting [14]) and 0.99 in assay [6] (setting [15]). Besides, the activity remaining in assay [12] is 107% (inactive). Moreover, the luciferase signal in [13] is 52 AU (inactive).
